# This is a sample that favours compounds with a hit; in the whole collection about 2.9% have one here.
# ADAM10 inh = human ADAM10 inhibitors, primary screen, biochemical, QFRET, HTS. Disintegrin and metalloproteinase domain-containing protein 10 (Homo sapiens), O14672. recombinant ADAM10, EDANS/DABCYL FRET peptide cleavage, 3 h. inhibition, % at 7 µM. hit rate 0.62% among 370,000;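 active = inhibition above a per-campaign cutoff equal to the mean of compounds falling between control-based bounds plus 3 SD, cut at about 20% in these data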;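 also: 0% = DMSO wells while the 100% control is not disclosed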
# Target sequence (O14672 214-748 limits assumed): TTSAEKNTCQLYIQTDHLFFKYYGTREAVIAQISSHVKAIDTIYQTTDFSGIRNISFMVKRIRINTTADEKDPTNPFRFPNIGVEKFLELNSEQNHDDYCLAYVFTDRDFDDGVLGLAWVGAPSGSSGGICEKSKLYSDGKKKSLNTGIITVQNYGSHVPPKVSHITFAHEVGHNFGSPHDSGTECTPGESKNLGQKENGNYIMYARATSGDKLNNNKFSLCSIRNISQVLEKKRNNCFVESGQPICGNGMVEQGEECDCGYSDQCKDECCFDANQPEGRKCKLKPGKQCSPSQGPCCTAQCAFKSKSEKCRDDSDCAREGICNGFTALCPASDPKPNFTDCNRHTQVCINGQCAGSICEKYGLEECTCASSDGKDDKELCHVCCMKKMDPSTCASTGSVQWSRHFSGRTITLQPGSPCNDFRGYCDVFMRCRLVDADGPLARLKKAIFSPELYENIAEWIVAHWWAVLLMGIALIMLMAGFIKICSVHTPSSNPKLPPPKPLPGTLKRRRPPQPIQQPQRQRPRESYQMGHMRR
# PLC-beta3 inh = human PLC-beta3 inhibitors, primary screen, biochemical, fluorescence; hit rate 0.18% among 370,000; 1-phosphatidylinositol 4,5-bisphosphate phosphodiesterase beta-3 (Homo sapiens), Q01970; Purified PLC-beta3, fluorogenic substrate; inhibition, % at 12.2 µM; in the data active = inhibition above about 11%;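 also: 0% = median of compound wells on plate and 100% = full blocker control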
# PLCg1 inh = PLC-gamma1 enzyme inhibitors, primary screen, biochemical, fluorescence, purified enzyme; fluorogenic substrate; inhibition, % at 12.2 µM; hit rate 0.84% among 370,000; in the data active = inhibition above about 9.5%
# proKLK7 act = proKLK7 zymogen activators, primary screen, biochemical, fluorescence intensity; Kallikrein-7 (Homo sapiens), P49862; purified proKLK7, EDANS-DABCYL substrate fluorescence; 100% is mature enzyme control, 0% vehicle; activation, % at 7 µM; hit rate 0.9% among 370,000;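 active = activation above the mean of all tested compounds plus 3 SD, computed per campaign excluding outliers beyond control limits, cut at about 13% in these data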
# ADAM17 inh = ADAM17 inhibitors, primary screen, biochemical, QFRET | hit rate 0.83% among 370,000 | recombinant ADAM17, EDANS/DABCYL FRET peptide cleavage | inhibition, % at 6.95 µM | Disintegrin and metalloproteinase domain-containing protein 17 (Homo sapiens), P78536 | AID 720648, 2013;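 active = inhibition above the mean of compounds lying between control limits plus 3 SD, set per campaign, cut at about 8.5% in these data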;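 also: 0% = DMSO-only wells as the low control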
# ADAM10 ctr = ADAM10 inhibitors, counter-screen for ADAM17 exosite inhibitor project, biochemical, FRET, human ADAM10. shares compounds with ADAM17 inh. recombinant ADAM10, EDANS/DABCYL FRET peptide cleavage, 3 h. inhibition, % at 6.95 µM. hit rate 47% among 2,900. AID 743256, 2014;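 active = mean inhibition over the triplicate runs exceeds the activity threshold set in the earlier primary screen, cut at about 20% in these data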;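 also: 0% = DMSO wells and 100% = marimastat wells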
# ADAM17 confirm = ADAM17 inhibitors, hit retest, confirmation, biochemical, QFRET peptide cleavage | shares compounds with ADAM17 inh | recombinant ADAM17, EDANS/DABCYL QFRET peptide cleavage | inhibition, % at 6.95 µM | hit rate 65% among 2,900 | AID 743257, 2014;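 active = mean inhibition across replicates above the hit cutoff set in the primary screen, cut at about 8.5% in these data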;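 also: 0% = DMSO wells and 100% = marimastat wells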
# The depositor's hits bear a star; i = inactive; / = not tested or not shown.
SMILES,ADAM10 inh,PLC-beta3 inh,PLCg1 inh,proKLK7 act,ADAM17 inh,ADAM10 ctr,ADAM17 confirm
NS(=O)(=O)c1ccc(NC(=O)/C=C/c2cccs2)cc1,15,-4,6,0,10*,-6,3
CCOC(=O)C1=C(C)NC(C)=C(C(=O)OC)C1c1cccc([N+](=O)[O-])c1 (stereo unspecified),8,5,4,0,3,/,/
CC(=O)c1cccc(NC(=O)CC2S/C(=N/N=C/c3ccccc3)NC2=O)c1 (stereo unspecified),2,3,-1,0,0,/,/
O=C(c1cccc(F)c1)N1CCN(C(=O)c2cc3nc(-c4ccco4)cc(C(F)(F)F)n3n2)CC1,-57,-166,-125,-6,-22,/,/
CN(CC(=O)N1CCN(c2ccccn2)CC1)S(=O)(=O)c1ccccc1,-10,1,-2,-1,-8,/,/
Cc1cccc2cc(CN(Cc3cccs3)Cc3nnnn3Cc3ccccc3)c(=O)[nH]c12,7,-5,3,0,11*,-9,3
CCOC(=O)c1cnc2c(c(C)nn2-c2ccc(C)cc2)c1Cl,-7,-6,4,-1,-7,/,/
CCOC(=O)N1CCN(C(=O)C[C@H]2C[C@@]3(C(=O)OC)C(=C[C@H](C(C)C)O[C@@H]3C3CC3)N(Cc3ccc(Cl)cc3Cl)C2=O)CC1,6,0,7,1,9.2*,18,12*
Cc1cc(C(=O)Nn2c(-c3ccc(Br)cc3)nc3ccccc3c2=O)ccc1[N+](=O)[O-],14,6,6,-1,8.9*,24*,12*
COc1ccc([N+](=O)[O-])cc1NC(=O)COC(=O)c1ccccc1C(=O)c1ccccc1,-1,1,4,0,-3,/,/
O=C(COC(=O)c1ccc(Br)o1)Nc1cccc(S(=O)(=O)N2CCCCCC2)c1,12,1,1,0,9.8*,26*,15*
COc1ccc(S(=O)(=O)CCc2nnc(NC(C)=O)s2)cc1,-20,-1,2,-4,-6,/,/
CCOC(=O)N1CCC(NC(=O)CS(=O)(=O)Cc2nc(-c3cccc(Cl)c3)oc2C)CC1,-3,-7,7,0,9.6*,2,3
CN(C(=O)c1ccc(NC(=O)Cc2cccc(NC(=O)C3CCCN(C(=O)C4CCCC4)C3)c2)cc1)C1CCCC1 (stereo unspecified),5,10,6,1,9.4*,18,9
COCCOc1ccc(C(F)(F)F)cc1NC(=O)CN1C(=O)NC2(CCCc3ccccc32)C1=O (stereo unspecified),17,10,4,0,9.7*,16,10*
COc1ccc2c(c1)C(=O)N1[C@H]3c4cc(C)ccc4OC[C@@H]3[C@H](c3ccccc3)[C@]1(C)C(=O)N2,14,-18,-10,-4,8.9*,6,9.6*
N#CCCN(C(=O)COC(=O)c1cccc(S(=O)(=O)Nc2ccc([N+](=O)[O-])cc2)c1)c1ccccc1,14,0,2,0,9.2*,6,8
COc1cccc2sc3ccc(NCCC4CCCN4C)cc3c(=O)c12 (stereo unspecified),-17,-119,-85,0,-4,/,/
COc1cc(S(=O)(=O)NCc2ccccn2)ccc1Cl,9,2,6,0,2,/,/
C=CCOc1ccc(/C=N/n2nnnc2N)cc1OC,-47,-27,-16,0,-18,/,/
Cc1ccc(C)c(NC(=O)c2cccc(Oc3ccc([N+](=O)[O-])cc3Cl)c2)c1,19,1,1,1,9.0*,29*,16*
COC(=O)[C@H](CC(C)C)N(CCc1cn(Cc2ccccc2)nn1)S(=O)(=O)c1ccccc1Br,14,2,2,0,8.7*,17,12*
C=CCn1c(COc2ccc(C)cc2)nnc1SCC(=O)Nc1ccc(Oc2ccccc2)cc1,1,-1,-3,1,5,/,/
CC(Cc1ccccc1)N(C)C(=O)CN1C(=O)c2ccccc2C1=O (stereo unspecified),-12,-1,2,0,-1,/,/
COc1ccc(CCNC(=O)c2cc3c(=O)n4ccccc4nc3n(CCCN3CCOCC3)c2=N)cc1,i,-222,-147,0,-149,/,/
SMILES,ADAM10 inh,PLC-beta3 inh,PLCg1 inh,proKLK7 act,ADAM17 inh,ADAM10 ctr,ADAM17 confirm
CCOC(=O)C1=C(C)N(CCCCCC(=O)O)C(=O)NC1c1ccccc1OC(=O)c1cccs1 (stereo unspecified),5,2,6,0,10*,-1,4
NC(=O)c1ccc(C(F)(F)F)n(Cc2cccc(Cl)c2)c1=O,10,-1,-1,0,4,/,/
CCOc1ccc2c(=O)c(Oc3ccccc3OCC)coc2c1,-9,-15,-8,0,0,/,/
Cc1cc(N/C=C(\C#N)S(=O)(=O)c2ccc(Cl)cc2)nc(C)n1,-21,-8,-1,0,-6,/,/
CC1(C)Cc2c(c(=S)nc(-c3ccccc3)n2CCN2CCOCC2)CO1,2,-5,4,-1,8.7*,3,6
COc1ccc(NC(=O)c2sc3nc(-c4cccnc4)ccc3c2N)cc1,-6,-66,-48,0,-3,/,/
Cc1ccc(S(=O)(=O)N(CC(=O)Nc2cccc(N(C)S(C)(=O)=O)c2)c2ccc(Cl)c(Cl)c2)cc1,25*,3,3,0,13*,39*,22*
Cc1ccc(C(=O)NNC(=O)c2ccncc2)cc1[N+](=O)[O-],-13,-4,1,0,-3,/,/
CCSc1nnc(NC(=O)CCc2ccc(OC)cc2)s1,16,7,6,0,9.1*,4,3
Cc1cc(-c2csc(NC(=O)c3cc4ccccc4o3)n2)c(C)n1C,14,-100,-82,-1,11*,16,7
COc1ccc(NC(=O)N(C)C[C@H]2Oc3c(NC(=O)c4nc5ccccc5s4)cccc3C(=O)N([C@@H](C)CO)C[C@H]2C)cc1,18,-28,-11,2,12*,25*,13*
CN(C(=O)c1ccccc1)c1ccc(OCC(=O)NC2CCS(=O)(=O)C2)cc1 (stereo unspecified),-5,2,-1,0,3,/,/
COc1ccc(CNCc2ccncc2)c(OC)c1,-3,-5,-1,0,-4,/,/

# High-throughput results deposited in PubChem by The Scripps Research Institute Molecular Screening Center.
